# PubChem BioAssay (Tox21)
# Several values for one entry are separate records, joined by “and”; a condition that tells them apart may be missing. Equal values may be shown once. Inconclusive results are not listed. Activity calls are given as the source filed them. The call rests on the fitted dose curve; in most records, active means well fitted cell-killing curve with a large enough effect in the repeat runs; inconclusive means weak or mixed curves, or effect the other way; inactive means no such curve, though single readings can be large or run the other way.
# Experiment: qHTS assay for small molecule activators of the heat shock response signaling pathway - cell viability counter screen (AID 743209); further: nearly all actives have a fitted effect of over 50% in size
# Settings: HSE-bla HeLa viability, CellTiter-Glo luminescence, 5 h; series mostly up to 62.6 µM; activity change, negative = cytotoxicity: at the top concentration
# Text: U.S. Tox21 Program National Center for Advancing Translational Sciences [NCATS] NIH Chemical Genomics Center [NCGC] U.S. Environmental Protection Agency [EPA] National Institutes of Environmental Health Sciences [NIEHS] National Toxicology Program [NTP] U.S. Food and Drug Administration [FDA] Tox21 Assay Overview: Various chemicals, environmental and physiological stress conditions may lead to the activation of heat shock response/ unfolded protein response (HSR/UPR). There are three heat shock transcription factors (HSFs) (HSF-1, -2, and -4) mediating transcriptional regulation of the human HSR. To identify the compounds that activate HSR signaling, HSE-bla HeLa cell line (Invitrogen, Carlsbad, CA, USA) containing a beta-lactamase reporter gene under the control of the heat shock response elements was used to screen Tox21 10K compound library. The cytotoxicity of the Tox21 compound library against the HSE-bla HeLa cell line was tested in parallel by measuring the cell viability using CellTiter-Glo assay (Promega, Madison, WI) in the same wells.
# Tox21 Assay Protocol Summary: The CellSensor HSE-bla HeLa cells (Invitrogen, Carlsbad, CA, USA) were dispensed at 1500 cells/6uL/well into 1536-well black wall/clear bottom plates using a Multidrop combi (Thermo Fisher Scientific, Waltham, MA) dispenser. After the assay plates were incubated at 37 C and 5% CO2 overnight, 23 nL of compounds dissolved in DMSO, positive controls or DMSO only was transferred to the assay plate by a Pintool station (Kalypsys, San Diego, CA). The plates were incubated at 37 C for 5 h. After 1 uL of LiveBLAzerTM B/G FRET substrate was added using a Flying Reagent Dispenser (FRD, Beckman Coulter, Indianapolis, IN, USA), the plates were incubated at room temperature for 2.5 h, and fluorescence intensity was measured by an Envision plate reader (PerkinElmer, Shelton, CT). For cell viability readout that measures cytotoxicity, 3 ul/well of CellTiter-Glo reagent was added into the assay plates using a FRD. After 30 min incubation at room temperature, the luminescence intensity in the plates was measured using a ViewLux (PerkinElmer) plate reader.
# On the % scale 0 is the no-effect control and ±100 the full control effect; potency means the concentration at half of the fitted maximal effect.
Compound,"activity change, negative = cytotoxicity",Potency
ON=C1CCCC1,-4.44% [at 81.1 µM] (inactive),–
CCCC(=O)OC[C@@H](OC(=O)CCC)[C@@H](OC(=O)CCC)[C@H](Cn1c2nc(=O)[nH]c(=O)c-2nc2cc(C)c(C)cc21)OC(=O)CCC,-5.77% (inactive),–
CC(C)(C)c1ccc(C(=O)CCCN2CCC(OC(c3ccccc3)c3ccccc3)CC2)cc1,–,29.8 µM (active)
CSc1ccc(/C=C2/C(C)=C(CC(=O)O)c3cc(F)ccc32)cc1,-10.8% (inactive),–
CC(=O)SC[C@@H](Cc1ccccc1)C(=O)NCC(=O)OCc1ccccc1,-18.8% (inactive),–
CCc1cc(Cc2cc(CC)cc(C(C)(C)C)c2O)c(O)c(C(C)(C)C)c1,–,5.49 µM (active)
CCc1oc2ccccc2c1C(=O)c1cc(Br)c(O)c(Br)c1,-19.5% (inactive),–
CCCCCCCCCCCC[N+](C)(C)CCCCCCCCCCCC,–,43.6 µM (active)
Cc1cccc(N(C)C(=S)Oc2ccc3c(c2)C2CCC3C2)c1 (stereo not given),-0.313% (inactive),–
CN(C)C(=O)C1(N2CCCCC2)CCN(CC[C@@]2(c3ccc(Cl)c(Cl)c3)CN(C(=O)c3ccccc3)CCO2)CC1,–,51.3 µM (active)
C[C@H]1[C@H]2CC[C@H]3[C@@H]4CC=C5C[C@@H](N(C)C)CC[C@]5(C)[C@H]4CC[C@]23CN1C,8.43% (inactive),–
CCCCC(CC)COP(=O)(O)OCC(CC)CCCC (stereo not given),–,49.1 µM (active) and 43.6 µM (active)
CN(C)[C@@H]1C(=O)C(C(N)=O)=C(O)[C@@]2(O)C(=O)C3=C(O)c4c(O)cccc4C[C@H]3C[C@@H]12,-10.9% (inactive),–
O=C(NO)C1(NS(=O)(=O)c2ccc(Oc3ccc(F)cc3)cc2)CCOCC1,5.9% (inactive),–
CCOc1nc2cccc(C(=O)OC(C)OC(=O)OC3CCCCC3)c2n1Cc1ccc(-c2ccccc2-c2nn[nH]n2)cc1 (stereo not given),–,13.8 µM (active)
Oc1ccc(Cl)cc1Sc1cc(Cl)ccc1O,–,38.8 µM (active)
CCCCCCCCCCCCCCCC(=O)OC[C@H](O)[C@H]1OC(=O)C(O)=C1O,–,49 µM (active)
CCCCCCCCCCCCCC[P+](CCCC)(CCCC)CCCC (tested in a mixture with another compound),–,11 µM (active)
CN(C/C=C/C#CC(C)(C)C)Cc1cccc2ccccc12,-9.24% (inactive),–
CCN(C(=O)c1cc(C)cc(OC[C@H](C)Nc2ccncc2)c1)C(C)C,3.23% (inactive),–

Compound,"activity change, negative = cytotoxicity",Potency
CSc1ccc2c(c1)C(N1CCN(C)CC1)Cc1ccccc1S2 (stereo not given),-8.7% (inactive),–
O=S1(=O)CC(Cl)(Cl)C(Cl)(Cl)C1,–,1.95 µM (active)
O=C(O)c1c(Cl)cccc1Cl,-9.67% (inactive),–
CCN(CC)CCCC(C)Nc1c2ccc(Cl)cc2nc2ccc(OC)cc12 (stereo not given),-17.1% (inactive),–
CC1=C(/C=C/C(C)=C/C=C/C(C)=C/C=O)C(C)(C)CCC1,–,34.5 µM (active)
O=c1c(-c2ccccc2)c1-c1ccccc1,12.8% (inactive),–
O=C1C=CC(=O)N1,–,20 µM (active)
CCCC1O[C@@H]2C[C@H]3[C@@H]4CCC5=CC(=O)C=C[C@]5(C)[C@H]4[C@@H](O)C[C@]3(C)[C@]2(C(=O)CO)O1 (stereo not given in full),–,inactive
Oc1ccc2cc(SSc3ccc4cc(O)ccc4c3)ccc2c1,–,inactive
O=C(OCC(COC(=O)c1ccccc1)(COC(=O)c1ccccc1)COC(=O)c1ccccc1)c1ccccc1,8.46% (inactive),–
CCN(CCC#N)c1ccc(N=Nc2c(Cl)cc([N+](=O)[O-])cc2Cl)cc1,-3.2% (inactive),–
CCCCCCCCCCC=O,-4.92% [at 81.1 µM] (inactive),–
N=C1N=C(N)c2cc3ccccc3cc21,–,25.9 µM (active)
CS(=O)(=O)CCNCc1ccc(-c2ccc3ncnc(Nc4ccc(OCc5cccc(F)c5)c(Cl)c4)c3c2)o1,–,26.6 µM (active)
Cc1cccc(CN2CCN(C(c3ccccc3)c3ccc(Cl)cc3)CC2)c1 (stereo not given),-12.9% (inactive),–
CCCC/C=C/CCCCO,11.3% (inactive),–
CC(C)(C)CC(C)(C)c1ccc(O)c(Cc2ccc(Cl)cc2Cl)c1,–,23.7 µM (active)
Nc1cc(C(F)(F)F)ccc1S,-2.7% (inactive),–
CC(C)c1ccc2c(c1)CC[C@H]1[C@](C)(CN)CCC[C@]21C,–,19.5 µM (active)
CCCCCCCCCCCC(=O)NCCCN(C)C,–,49 µM (active)
